A549 tox-1 = A549 cytotoxicity, counter-screen for Nrf2 inhibitors; Potency, µM (highest dose often 46 µM), actives largely listed as inhibitors; AID 504648; A549 ARE-Fluc cells, CellTiter-Fluor viability, 18-24 h; 390,000 compounds, 0.16% hits
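A549 ARE_Fluc cells in 5% FBS OPTI-MEM were exposed to compounds in concentration-response for 18-24 h at 37 deg C. Viability was read by CellTiter-Fluor fluorescence (Ex 405/Em 525) after 30 min, before the luciferase read.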
PINK1 expr mod = changes PINK1 expression; PINK1 immunofluorescence, high-content cytometry, 24 h; Potency, µM (top dose mostly 76.6 µM), actives largely listed as activators; 410,000 compounds, 0.2% hits; AID 624263; active = well fitted activation curve with a large enough effect; inconclusive = small, poorly fitted or top-dose-only effect; cell line not stated here; note: nearly all actives have a fitted effect of over 65% in size
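Decision-based qHTS: stable cells, 24 h exposure to five compound concentrations, CCCP as control. Fixed cells stained for PINK1 plus nuclear, mitochondrial and cell markers, cytometer read.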
Nrf2 inh = blocks Nrf2 signaling; A549 ARE-Fluc reporter, luciferase luminescence, 18-24 h; Potency, µM (titrated, usually from 46 µM), most hits filed as inhibitors; 360,000 compounds, 2.1% hits; AID 504444; note: nearly all actives have a fitted effect of over 60% in size
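Cells were seeded and rested 2 h, then exposed to compounds for 18-24 h. CellTiter-Fluor was read first as a viability measure. BugLite was added 15 min before the final luminescent read of ARE-luciferase activity in A549 cells.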
Epigenetic derep = regulators of epigenetic silencing causing reporter derepression in mouse cells. murine LDR cells, GFP reporter derepression, 30 h. 280,000 compounds, 0.2% hits. AID 1865. Potency, µM (doses to about 53.9 µM), usual class: activators; note: nearly all actives have a fitted effect of over 60% in size
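In this reporter-derepression format, murine cells bearing a silenced integrated CMV-GFP locus incubate with test compound (30 h, 37 C), then are washed and imaged; fluorescent objects of 20–120 um count as induced cells.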
Nrf2 activator = activates Nrf2 signaling; AREc32 ARE-luciferase reporter (MCF7-derived line), luminescence, 24 h; Potency, µM (series often up to 46.1 µM), actives largely listed as activators; 410,000 compounds, 0.31% hits; AID 624171; note: nearly all actives have a fitted effect of over 65% in size
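Luciferase luminescence (Steady-Glo, 30 min at room temperature) served as the read-out of ARE activation in AREc32 cells treated with compounds for 24 hr at 37 deg C.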
FLuc counter 3 = firefly luciferase inhibition, Nrf2 hit validation. shares compounds with Nrf2 inh. purified firefly luciferase, luminescence inhibition. Potency, µM (titrated, usually from 57.5 µM), actives largely listed as inhibitors. 1,400 compounds, 4% hits. AID 720522; note: nearly all actives have a fitted effect of over 65% in size
Target sequence (P08659 whole entry, looked up): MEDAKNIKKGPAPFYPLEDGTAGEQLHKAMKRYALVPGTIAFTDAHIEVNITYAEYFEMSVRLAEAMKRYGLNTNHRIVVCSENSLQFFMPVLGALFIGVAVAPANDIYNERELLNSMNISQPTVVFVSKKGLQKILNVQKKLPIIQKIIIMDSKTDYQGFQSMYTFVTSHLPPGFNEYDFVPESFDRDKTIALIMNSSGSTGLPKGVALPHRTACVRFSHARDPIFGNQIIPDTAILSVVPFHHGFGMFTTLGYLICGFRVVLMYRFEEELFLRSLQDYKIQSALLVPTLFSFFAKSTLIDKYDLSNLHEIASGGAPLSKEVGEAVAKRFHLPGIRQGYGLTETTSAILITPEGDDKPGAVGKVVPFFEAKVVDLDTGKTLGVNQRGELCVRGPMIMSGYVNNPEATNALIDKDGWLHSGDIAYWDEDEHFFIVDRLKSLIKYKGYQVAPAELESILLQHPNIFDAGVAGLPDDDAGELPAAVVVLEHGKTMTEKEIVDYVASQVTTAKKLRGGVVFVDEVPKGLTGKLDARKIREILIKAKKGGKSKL
A549 tox-2 = toxic to A549 ARE-Fluc cells in Nrf2 counterscreen; shares compounds with Nrf2 inh; A549 ARE-Fluc cells, cytotoxicity counterscreen; Potency, µM (top dose mostly 46.1 µM), actives largely listed as inhibitors; 1,400 compounds, 2% hits;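 note: cells exposed to compounds for 18 to 24 hours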
Nrf2 ARE inh = reduces Nrf2 ARE reporter signal in A549 cells; shares compounds with Nrf2 inh; A549 ARE-firefly luciferase reporter, luminescence; Potency, µM (titrated, usually from 46.1 µM), most hits filed as inhibitors; 1,400 compounds, 74% hits; AID 720524; note: nearly all actives have a fitted effect of over 65% in size
Of the large screens only hits and unclear results are named; the others gave an inactive call (follow-up assays come after a bar, where shown); ! = not confirmed by another sample. In the library only some 2.4% were active in any assay of this set; here they are far more common. Unless noted, calls come from the whole dose curve; as a rule, active = well fitted curve in the direction sought with a large enough effect; inconclusive = small, poorly fitted or top-dose-only effect, or another doubt; inactive = no such curve, though single readings can be large; an effect the other way counts as inactive or inconclusive.

CC(C)CNc1nc(N)c([N+](=O)[O-])c(N2CCCCCC2)n1	Nrf2 inh 9.2µM (no result: Epigenetic derep) | FLuc counter 3 inactive | A549 tox-2 inactive | Nrf2 ARE inh 8.2µM
COc1cc(/C=C2\COC/C(=C\c3cc(OC)c(OC)c(OC)c3)C2=O)cc(OC)c1OC	Nrf2 inh 5.8µM | FLuc counter 3 inactive | A549 tox-2 inactive | Nrf2 ARE inh 0.12µM
CCCC(O)(c1ccc(OC)cc1)C(CN1CCOCC1)c1ccc(Cl)cc1 (configuration not stated)	none (no result: Epigenetic derep)
COc1ccccc1N1CCN(c2ccnc3cc(Cl)ccc23)CC1	Nrf2 inh inconclusive (no result: Epigenetic derep)
O=C(Nc1ncc(Cc2ccc(C(F)(F)F)cc2)s1)c1ccc(-c2cccc([N+](=O)[O-])c2)o1	Nrf2 inh 5.8µM | FLuc counter 3 inactive | A549 tox-2 inactive | Nrf2 ARE inh 6.5µM
COc1ccc(/C=N/NS(=O)(=O)c2ccc(C)cc2)cc1OC(=O)c1ccc(C)cc1	Nrf2 inh 5.2µM | FLuc counter 3 inactive | A549 tox-2 inactive
CC(=O)Oc1ccc(Cl)cc1/C=C/c1ccc2ccccc2n1	Nrf2 activator inconclusive
Cc1ccccc1C(=O)N1CCN(c2ccc(NC(=O)c3ccc4c(c3)OCO4)cc2)CC1	Nrf2 inh 9.2µM | FLuc counter 3 inactive | A549 tox-2 inactive | Nrf2 ARE inh 7.3µM
CNc1ccc(C=C2c3ccccc3-c3ccccc32)cc1	none (no result: A549 tox-1, Nrf2 inh, Epigenetic derep, Nrf2 activator) | FLuc counter 3 inconclusive | A549 tox-2 inactive | Nrf2 ARE inh 3.66µM
N#Cc1ccsc1NC(=O)c1cccc([N+](=O)[O-])c1	A549 tox-1 inconclusive, Nrf2 inh inconclusive
CN(C)S(=O)(=O)c1ccc2c(c1)C(=O)c1cc(S(=O)(=O)N(C)C)ccc1CC2	none (no result: Epigenetic derep)
COc1ccc(CN2CCOc3ccc(CN4CCC(O)CC4)cc3C2)c(OC)c1OC	none (no result: A549 tox-1, Nrf2 inh, Epigenetic derep, Nrf2 activator)
Cc1cnc(NC(=O)C2CC(=O)N(c3cccc(Cl)c3)C2)s1 (configuration not stated)	A549 tox-1 inconclusive, Nrf2 inh 2.1µM (not shown: Epigenetic derep) | FLuc counter 3 inactive | A549 tox-2 inconclusive
CN(C)S(=O)(=O)N1CCC(Oc2cccc(C(=O)NC3CCCCCC3)c2)CC1	Nrf2 inh 2.59µM (no result: Epigenetic derep) | FLuc counter 3 inactive | A549 tox-2 inconclusive | Nrf2 ARE inh 0.0731µM
O=C(Nc1ccccc1)c1ccc(Nc2c([N+](=O)[O-])cc([N+](=O)[O-])c3ccccc23)cc1	Nrf2 inh 7.3µM | FLuc counter 3 inactive | A549 tox-2 inactive | Nrf2 ARE inh 5.2µM
COc1cccc(C(=O)NCC2Cc3c(F)ccc(-c4ncccn4)c3O2)c1OC (configuration not stated)	none (no result: A549 tox-1, Nrf2 inh, Epigenetic derep, Nrf2 activator)
O=C(Nc1cccc(F)c1)C1CCN(S(=O)(=O)c2cccc3nsnc23)CC1	Nrf2 inh 0.0082µM | FLuc counter 3 inactive | A549 tox-2 inactive | Nrf2 ARE inh inactive
COc1ccc2c(c1)C(=O)[C@H](OC(=O)Nc1cc(OC)c(OC)c(OC)c1)[C@@H](c1ccc(OC)c(Br)c1)O2	none (no result: A549 tox-1, PINK1 expr mod, Nrf2 inh, Nrf2 activator)
COc1cc(C=NO)nc(-c2ccccn2)c1	Nrf2 inh 1.2µM (no result: Epigenetic derep) | FLuc counter 3 inactive | A549 tox-2 inactive | Nrf2 ARE inh 2.6µM
CCSc1nc(N)c(C#N)c(-c2ccco2)c1C#N	Nrf2 inh inconclusive
CSc1cccc(Nc2cc(C(=O)NCCc3ccc(Cl)cc3)c3ccccc3n2)c1	A549 tox-1 inconclusive, Nrf2 inh inconclusive
c1cc2[nH]snc2c2nc(C3CC3)nc12	Nrf2 inh 7.3µM | FLuc counter 3 inconclusive | A549 tox-2 inactive | Nrf2 ARE inh 13µM
COc1ccc(-n2cc(-c3ccc(C)cc3)[n+]3c2SCC3)cc1	A549 tox-1 inconclusive, PINK1 expr mod inconclusive, Nrf2 inh 9.2µM | FLuc counter 3 inactive | A549 tox-2 inactive | Nrf2 ARE inh 5.2µM
O=S(=O)(c1ccccc1)N1CCC(O)(CSc2ccccc2)CC1	Nrf2 inh inconclusive
COc1ccc(NC(=O)C(C)N2c3cccc4cccc(c34)S2(=O)=O)cc1OC (configuration not stated)	Nrf2 inh 8.2µM | FLuc counter 3 inactive | A549 tox-2 inactive | Nrf2 ARE inh 23µM
CC(=O)c1ccc(OCCCC(=O)Nc2ccc(Cl)c(S(=O)(=O)N3CCOCC3)c2)cc1	Nrf2 inh 5.2µM (no result: Epigenetic derep) | FLuc counter 3 inactive | A549 tox-2 inactive | Nrf2 ARE inh 7.3µM
O=[N+]([O-])c1nn(-c2ccc3c(c2)OCCO3)n(O)c1=NC1CCN(Cc2ccccc2)CC1	none
O=C(NCc1ccc2c(c1)OCO2)c1ccc2c(=O)n(C3CCCC3)c(=O)[nH]c2c1	A549 tox-1 inconclusive, Nrf2 inh 8.2µM | FLuc counter 3 inactive | A549 tox-2 inactive | Nrf2 ARE inh 0.23µM
Cc1ccc(S(=O)(=O)N2CCN(c3nc(-n4cncn4)nc4ccccc34)CC2)cc1	none (no result: A549 tox-1, Nrf2 inh, Epigenetic derep, Nrf2 activator)
COC(=O)C1CCCCN1Cc1ccc2c(c1)CN(Cc1cn[nH]c1-c1ccc(F)cc1)CCO2 (configuration not stated)	none (no result: A549 tox-1, Nrf2 inh, Epigenetic derep, Nrf2 activator)
CCN(CC)c1ccc(C(=C2C=CC(=[N+](CC)CC)C=C2)c2ccccc2)cc1	A549 tox-1 9.2µM, Nrf2 inh 1.3µM (no result: Epigenetic derep) | FLuc counter 3 21µM | A549 tox-2 6.5µM | Nrf2 ARE inh 0.73µM
Oc1ccccc1C(Nc1nccs1)c1ccc2cccnc2c1O (configuration not stated)	A549 tox-1 inconclusive, Nrf2 inh 5.8µM | FLuc counter 3 inactive | A549 tox-2 inactive | Nrf2 ARE inh 13µM
O=[N+]([O-])c1ccc(C[n+]2cccc3c4ccccc4ccc32)cc1	A549 tox-1 inconclusive, Nrf2 inh 3.7µM | FLuc counter 3 inactive | A549 tox-2 inactive | Nrf2 ARE inh 3.7µM
CC(C(=O)Nc1ccc(O)cc1)c1cccc(C(=O)c2ccccc2)c1 (configuration not stated)	Nrf2 inh 9.2µM | FLuc counter 3 inactive | A549 tox-2 inactive | Nrf2 ARE inh inconclusive
COc1cc([C@H]2c3cc4c(cc3[C@@H](O[C@H]3O[C@H]5CO[C@@H](C)O[C@H]5[C@@H](O)[C@@H]3O)[C@@H]3COC(=O)[C@H]23)OCO4)cc(OC)c1O	none (no result: A549 tox-1, PINK1 expr mod, Nrf2 inh, Nrf2 activator)
O=C(Nc1ccc(C(=O)O)cc1)Nc1ccc([N+](=O)[O-])cc1	none (no result: Epigenetic derep)
O=C(Nc1ccc(Oc2cccnc2)nc1)c1ccc(C(F)(F)F)cc1	Nrf2 inh 5.8µM | FLuc counter 3 inconclusive | A549 tox-2 inactive | Nrf2 ARE inh 4.6µM

Screens deposited in PubChem by National Center for Advancing Translational Sciences (NCATS).
